Data on six compounds can be found in PubChem BioAssay.

Assay [1] concerns Human papillomavirus type 1a protein E7 (residues 44-93). In words: HPV1a E7 fragment binders on microarrays, primary screen, biochemical, small-molecule microarray, residues 44-93, 635 nm fluorescence (AID 1108).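 Note: E7 fragment applied at 1 µg/mL in TBST for 1 h at 4 C; score combines spot fluorescence with its signal to noise ratio.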 Particulars: small-molecule microarray binding, fluorescence 635 nm; higher = more signal.
Assay [2] in a line: modulators of HCV replicon luciferase signal, primary screen, HCV replication inhibitor project, Huh7 cells, luciferase reporter (AID 1109).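 Note: huh7 hepatoma cells harbouring a luciferase neomycin HCV replicon reporter; luciferase luminescence as measure of HCV replicon replication; test concentration not given here.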 Particulars: 48 h, higher = more signal. For orientation: In antiviral work, replicon cells carry a viral genome segment that copies itself.
In assay [3] the target is Left-right determination factor 2 (Homo sapiens) (UniProt O00292). In words: LEFTY2 binders on small-molecule microarrays, primary screen, biochemical, small-molecule microarray, 635 nm fluorescence scan (AID 1110). Particulars: LEFTY2 binding, higher = more signal.
For assay [4], the target named is Calmodulin-1 (Homo sapiens) (UniProt P0DP23). The assay is described as follows: CALM1 binders on microarrays, EGTA buffer, profiling panel, biochemical, small-molecule microarray, Cy5-labelled CALM1 (AID 1111).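 Note: labelled calmodulin applied in Tris saline Tween buffer holding calcium plus EGTA and DTT.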 To be noted: Cy5-CALM1 binding fluorescence, higher = more signal.
For assay [5] the target is unchanged. The assay is described as follows: calcium-bound CALM1 binders on microarrays, profiling panel, artefact control for SMM control-protein annotation, biochemical, small-molecule microarray, Cy5-labelled CALM1, plus calcium (AID 1112).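 Note: score merges spot fluorescence with signal to noise from triplicate slides.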 To be noted: Cy5-CALM1 binding fluorescence, higher = more signal.
Assay [6] is described as follows: small-molecule microarray binders of probe aWnt5a, primary screen, biochemical, biotinylated probe, 635/667 nm fluorescence (AID 1113).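 Note: score merges 667 nm fluorescence intensity with signal-to-noise per printed feature.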 To be noted: higher = more signal.
Assay [7] is described as follows: small-molecule microarray binders of probe aShh, primary screen, biochemical, biotinylated probe, 635/667 nm fluorescence (AID 1114).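 Note: probe is biotin-labelled aShh protein from a stem cell growth factor screen; measures binding of labelled protein to compounds printed on the slide; score merges feature fluorescence at 667 nm with signal-to-noise.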 To be noted: higher = more signal.
Assay [8] is described as follows: small-molecule microarray binders of probe aNog, primary screen, biochemical, biotinylated probe, 635/667 nm fluorescence (AID 1115).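 Note: probe is biotinylated aNog protein used at 0.15 µg/mL for 1 h at 4 C; z-score combines 667 nm fluorescence of each spot with its signal to noise.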 To be noted: higher = more signal.
Assay [9] addresses Torsin-1A-interacting protein 1 (Homo sapiens) (UniProt Q5JTV8). The assay is described as follows: LAP1 binders from COS7 cell lysate, primary screen, small-molecule microarray, 635/667 nm fluorescence (AID 1116). Particulars: COS7-hLAP1 lysate binding, 635 nm fluorescence, higher = more signal.
Assay [10] deals with Alpha-bungarotoxin (Bungarus multicinctus) (UniProt P60615). The assay is described as follows: alpha-bungarotoxin binders on microarray, profiling panel, artefact control for SMM control protein annotation, biochemical, small-molecule microarray, Alexa647 label, 635/667 nm fluorescence (AID 1117). To be noted: alpha-BTX-A647 binding fluorescence, higher = more signal.
Another assay addresses Albumin (Bos taurus) (UniProt P02769). In words: bovine serum albumin binders on microarray, profiling panel, artefact control for SMM control protein annotation, biochemical, small-molecule microarray, Alexa647 label, 635/667 nm fluorescence (AID 1118).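 Note: score merges 667 nm emission intensity and signal-to-noise per printed compound spot.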 Particulars: BSA-A647 binding, fluorescence 635 nm, higher = more signal.
The nature of assay [11]: small-molecule microarray binders of probe aXIP, primary screen, biochemical, NeuroSMM set, 635/667 nm fluorescence (AID 1119).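 Note: probe is the protein aXip251-270 applied at 1 µg/mL to compound-printed slides; binding of probe to printed compounds measured as 667 nm fluorescence plus signal to noise.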 Particulars: higher = more signal, called active from +8 up or from −8 down.
Assay [12] can be described thus: small-molecule binders of probe aNOTCH3, primary screen, biochemical, small-molecule microarray, 635/667 nm fluorescence (AID 1120).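 Note: probe is a biotin-tagged antibody raised against NOTCH3 rather than NOTCH3 protein; score merges spot fluorescence near 667 nm with spot signal to noise.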 Particulars: higher = more signal.
A short description of assay [13]: small-molecule binders of probe aNOTCH2, primary screen, biochemical, small-molecule microarray, 635/667 nm fluorescence (AID 1121).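 Note: score merges feature fluorescence read at 667 nm with its signal to noise.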 Particulars: higher = more signal.
Assay [14] concerns the target Carbonic anhydrase 2 (Homo sapiens) (UniProt P00918). The assay is described as follows: CAII small-molecule binders, profiling panel, biochemical, small-molecule microarray, Alexa647-labelled CAII (AID 1122). To be noted: CAII-A647 binding fluorescence, higher = more signal.
Assay [15] is described as follows: COS7 lysate on small-molecule microarray, probe aHis, 635 nm (AID 1123).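 Note: z-score combines 667nm fluorescence intensity with signal-to-noise per printed compound spot.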 Particulars: COS7 cell lysate, fluorescence, higher = more signal.
Assay [16] is described as follows: compound binding in COS7 lysate, probe aLAP1, primary screen, cell lysate, small-molecule microarray (AID 1124).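 Note: lysate comes from COS7 cells expressing LAP1 and is applied at 0.3 µg/mL; score merges spot fluorescence near 667 nm with signal-to-noise over triplicate slides.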 To be noted: probe aLAP1, fluorescence, higher = more signal.
A further assay has as its system Sam68 (KHDRBS1). The assay is described as follows: Sam68 small-molecule binders, primary screen, biochemical, small-molecule microarray, 635 nm fluorescence (AID 1125).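 Note: score merges 667 nm channel intensity with signal to noise over triplicate slides.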 Particulars: small-molecule microarray binding, higher = more signal.
Assay [17] has as its system Chordin-like protein 2 (CHRDL2). In words: CHRDL2 small-molecule binders, primary screen, biochemical, small-molecule microarray, 635 nm fluorescence (AID 1126).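 Note: printed compound slides probed with Chrdl2 protein at 4 µg/mL for 1 h at 4 C; score merges 667 nm emission intensity with signal to noise over three replicate slides.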 To be noted: small-molecule microarray binding, fluorescence 635 nm; higher = more signal.
Assay [18] addresses Concanavalin-A (Canavalia ensiformis) (UniProt P02866). In words: ConA small-molecule binders, primary screen, artefact control for SMM control protein annotation, biochemical, small-molecule microarray, Alexa647 label, 635 nm (AID 1127).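 Note: z combines 667 nm emission intensity with signal-to-noise across three replicate slides.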 To be noted: ConA-A647 binding fluorescence, higher = more signal.

The source made the active and inactive calls.

Albumin (Bos taurus), sequence (P02769 whole entry, looked up): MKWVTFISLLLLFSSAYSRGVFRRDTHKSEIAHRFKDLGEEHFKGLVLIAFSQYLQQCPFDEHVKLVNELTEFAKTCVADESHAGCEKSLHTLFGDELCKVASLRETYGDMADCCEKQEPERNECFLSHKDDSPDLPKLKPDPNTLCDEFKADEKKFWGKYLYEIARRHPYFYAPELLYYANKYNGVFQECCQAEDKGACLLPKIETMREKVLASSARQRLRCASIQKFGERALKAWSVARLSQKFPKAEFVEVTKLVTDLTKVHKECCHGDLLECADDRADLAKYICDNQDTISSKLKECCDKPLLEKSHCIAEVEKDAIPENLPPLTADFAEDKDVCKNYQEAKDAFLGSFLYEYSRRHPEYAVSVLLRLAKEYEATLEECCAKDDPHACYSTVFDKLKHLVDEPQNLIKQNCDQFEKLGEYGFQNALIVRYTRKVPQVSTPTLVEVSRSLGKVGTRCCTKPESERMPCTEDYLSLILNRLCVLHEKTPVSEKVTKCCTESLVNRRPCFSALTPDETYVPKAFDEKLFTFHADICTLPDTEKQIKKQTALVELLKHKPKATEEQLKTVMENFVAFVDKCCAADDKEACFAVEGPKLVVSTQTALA
Alpha-bungarotoxin (Bungarus multicinctus), sequence (P60615 whole entry, looked up): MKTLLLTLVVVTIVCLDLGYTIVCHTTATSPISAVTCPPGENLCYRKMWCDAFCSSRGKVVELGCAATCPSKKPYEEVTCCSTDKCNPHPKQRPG
Torsin-1A-interacting protein 1 (Homo sapiens), sequence (Q5JTV8 whole entry, looked up): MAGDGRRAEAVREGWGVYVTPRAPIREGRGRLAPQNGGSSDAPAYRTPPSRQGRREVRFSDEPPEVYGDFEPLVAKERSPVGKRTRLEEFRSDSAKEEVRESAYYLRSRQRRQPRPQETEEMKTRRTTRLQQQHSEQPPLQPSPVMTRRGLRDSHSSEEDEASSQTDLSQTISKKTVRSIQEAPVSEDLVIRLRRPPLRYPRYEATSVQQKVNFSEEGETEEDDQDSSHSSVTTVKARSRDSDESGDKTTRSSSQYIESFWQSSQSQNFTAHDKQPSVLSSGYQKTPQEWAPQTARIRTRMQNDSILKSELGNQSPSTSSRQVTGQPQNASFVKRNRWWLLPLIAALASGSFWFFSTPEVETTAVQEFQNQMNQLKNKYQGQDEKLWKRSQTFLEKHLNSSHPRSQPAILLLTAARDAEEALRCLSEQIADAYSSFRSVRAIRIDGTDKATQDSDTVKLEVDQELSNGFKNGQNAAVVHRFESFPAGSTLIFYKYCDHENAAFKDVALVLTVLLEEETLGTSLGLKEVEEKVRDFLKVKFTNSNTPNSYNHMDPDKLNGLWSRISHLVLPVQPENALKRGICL
Left-right determination factor 2 (Homo sapiens), sequence (O00292 whole entry, looked up): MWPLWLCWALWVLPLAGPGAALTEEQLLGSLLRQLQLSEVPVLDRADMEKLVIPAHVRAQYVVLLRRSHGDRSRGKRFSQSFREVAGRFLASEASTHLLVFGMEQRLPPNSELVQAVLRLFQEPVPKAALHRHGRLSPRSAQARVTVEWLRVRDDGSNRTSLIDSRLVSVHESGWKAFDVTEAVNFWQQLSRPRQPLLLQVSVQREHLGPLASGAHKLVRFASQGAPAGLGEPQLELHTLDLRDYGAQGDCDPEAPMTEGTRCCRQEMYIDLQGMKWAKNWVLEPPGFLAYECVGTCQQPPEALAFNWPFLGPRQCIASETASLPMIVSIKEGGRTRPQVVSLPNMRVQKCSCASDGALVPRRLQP
Concanavalin-A (Canavalia ensiformis), sequence (P02866 whole entry, looked up): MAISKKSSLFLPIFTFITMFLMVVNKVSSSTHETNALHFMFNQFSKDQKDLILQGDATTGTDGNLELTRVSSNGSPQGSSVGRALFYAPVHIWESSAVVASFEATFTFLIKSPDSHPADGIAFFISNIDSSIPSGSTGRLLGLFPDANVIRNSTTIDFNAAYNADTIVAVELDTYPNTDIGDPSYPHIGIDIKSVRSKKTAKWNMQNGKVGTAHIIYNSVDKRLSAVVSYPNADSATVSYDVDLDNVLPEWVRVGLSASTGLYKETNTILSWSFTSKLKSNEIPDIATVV

On to `CCOC(=O)C1=CC[C@@H](c2ccc(C(F)(F)F)cc2)N(S(=O)(=O)c2ccc(C)cc2)[C@H]1c1ccccc1`, for which the composite z-score in assay [1] is 0.277; in assay [3] it was 0.221; in assay [4] it was 2.08; in assay [5] it was 0.55; in [6], 0.201; in [7], 0.109. For the same compound, the composite z-score in [8] was 1.43; in assay [9], 1.51; in [10], 1.56; with Albumin (Bos taurus), 0.871; in assay [12], 0.158; in assay [13], 0.21. The composite z-score is 0.603 in assay [14]; 2.27 in [15]; 0.782 in assay [16]; 1.31 in the assay on Sam68 (KHDRBS1); -0.863 in assay [17]; 1.13 in [18]. Further, the z-score in assay [2] was -1.1. For the same compound, the composite Z-score in assay [11] is 0.506 (inactive).

For `CC(C)C(=C=CC[C@H](O)c1ccc(CO)o1)CCO`, the composite z-score in [1] was 1.21; in assay [3], -0.0171; in assay [4], -0.26; in assay [5], -0.649; in assay [6], -0.15; in [7], -0.0793. In addition, the composite z-score is -0.0827 in assay [8]; 0.843 in assay [9]; 0.963 in assay [10]; 0.906 with Albumin (Bos taurus); -0.111 in [12]; -0.148 in assay [13]. The composite z-score turned out to be 0.756 in [14]; 0.514 in [15]; 0.792 in assay [16]; 0.856 with Sam68 (KHDRBS1); 0.0622 in assay [17]; 0.828 in assay [18]. In addition, the z-score in [2] is -1.12. In addition, in assay [11], the composite Z-score is 0.304 (inactive).

`CN1C(=O)C2C=CC(C(O)c3ccc(F)cc3)N(N(c3ccccc3)c3ccccc3)C2C1=O` (stereo not given): the composite z-score in [1] was 1.11; in assay [3], -0.698; in assay [4] it was 0.49; in [5], -0.235; in [6], -0.0236; in assay [7] it was -0.152. Further, the composite z-score in assay [8] is -0.55; in assay [9], 0.154; in assay [10], 0.633; in the assay with Albumin (Bos taurus) it was 0.698; in [12], 0.206; in assay [13] it was 0.0264. Further, the composite z-score is 0.506 in assay [14]; 2.82 in assay [15]; 0.0833 in [16]; -0.0714 with Sam68 (KHDRBS1); -0.69 in assay [17]; 0.324 in assay [18]. Moreover, the z-score in assay [2] was -0.0952. The composite Z-score in [11] is 2.43 (inactive).

For the compound `COCC(=C=CC[C@H](O)c1cccc(OCCO)c1)C[C@H](O)c1cc(Cl)cc(Cl)c1O`, the composite z-score was 1.37 in assay [1]; 0.578 in [3]; -0.0781 in [4]; -0.821 in assay [5]; -0.0478 in [6]; 0.0639 in assay [7]. Moreover, the composite z-score in assay [8] was -0.328; in assay [9] it was 1.12; in assay [10] it was 0.0872; with Albumin (Bos taurus), 0.187; in assay [12] it was -0.0343; in [13] it was -0.0083. Moreover, the composite z-score in assay [14] was 0.383; in assay [15], 1.77; in assay [16], 0.328; in the assay with Sam68 (KHDRBS1), 1.3; in [17], 0.695; in assay [18], 0.337. The same compound displayed a z-score in assay [2] of -0.566. In [11], the composite Z-score was -0.103 (inactive).

As for `COCCOC(=O)N1C(=O)[C@@]2(c3cc(C#CC4(O)CCCCCC4)ccc31)[C@H](C(=O)Nc1nc3ccccc3s1)[C@H]1C(=O)O[C@H](c3ccccc3)[C@H](c3ccccc3)N1[C@@H]2c1ccccc1OCCO`, the composite z-score in assay [1] is -0.441; in assay [3], 0.555; in [4], 1.71; in [5], 0.926; in [6], -0.0165; in [7], 0.321. Besides, the composite z-score in [8] was 0.546; in assay [9] it was 0.547; in assay [10], 2.37; in the assay with Albumin (Bos taurus) it was 0.306; in assay [12] it was -0.0647; in [13], -0.162. Also, the composite z-score in [14] was 0.598; in assay [15], 1.73; in assay [16], 0.233; in the assay on Sam68 (KHDRBS1), 1.3; in [17] it was -0.0036; in assay [18], 1.16. The compound also gave a z-score in assay [2] of -1.66. Moreover, the composite Z-score in assay [11] is -0.129 (inactive).

Turning to `CC1CC/C=C\[C@H]2OC34C=CCN(Cc5ccccc5)C(=O)[C@H]3N(C(C)CO)C(=O)[C@@H]4C2C(=O)O1` (stereo not given in full), the composite z-score was -1.75 in [1]; 0.267 in assay [3]; -0.756 in assay [4]; -0.857 in assay [5]; -0.148 in assay [6]; 0.0952 in [7]. The composite z-score was -0.193 in assay [8]; -0.457 in assay [9]; -0.463 in assay [10]; -0.852 with Albumin (Bos taurus); -0.0647 in assay [12]; -0.0846 in assay [13]. Also, the composite z-score in [14] was 0.331; in assay [15] it was -0.412; in assay [16] it was -0.0231; in the assay on Sam68 (KHDRBS1), -0.99; in assay [17], -0.0576; in assay [18], -0.239. Also, in assay [2], the z-score was -0.514. The composite Z-score in [11] was -0.592 (inactive).
